The values below come from the supplement of paper PMC4840960.

The structures appear in SMILES notation. Counter-ions that a name gives are not always drawn. ± gives the standard deviation of the averaged measurements.

The first experiment deals with E18 rat cortical neuron-glia co-culture. Nature of the experiment: fiber score / MBP score (myelination specific beyond OL differentiation) (ratio); higher = more myelination-specific MBP alignment. The conditions noted are these: 5 µM; treatment time: 8 days (DIV5-DIV13). The procedure, abridged:
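Reported values are fiber score (continuous MBP fiber length per Olig2+ nucleus) divided by MBP score (thresholded MBP area × intensity per Olig2+ nucleus). They come from primary E18 rat cortical co-cultures treated with library compounds at 1 or 5 µM in myelination medium from DIV5 to DIV13, then fixed in 4 % paraformaldehyde, immunostained for MBP and Olig2 with DAPI, and analysed over four 10X fields per well in duplicate wells.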
Consider `O=C1CC[C@@H](C(=O)N2CSC[C@H]2C(=O)O)N1` [Pidotimod], for which the “fiber score / MBP score” value was 0.881.

In the case of `CN(CCO)CC(O)Cn1cnc2c1c(=O)n(C)c(=O)n2C` (stereo not drawn) [Jupal], the “fiber score / MBP score” value came out at 0.635. Same read-out and setting: next, `CN/C(=N\CCSCc1nc[nH]c1C)NC#N` [Cimetidine]: 0.823; `COc1cc(C(=O)NC2CCCNC2)cc(OC)c1OC` (stereo not drawn) [Troxipide]: 0.803. Still for that read-out and setting: next, `CCc1cc(C(N)=S)ccn1` [Ethionamide]: 1.1; `COc1ccccc1N1CCN(CCCNc2cc(=O)n(C)c(=O)n2C)CC1` [Urapidil]: 0.799. `COc1ccc(Cl)cc1C(=O)NCCc1ccc(S(=O)(=O)NC(=O)NC2CCCCC2)cc1` [Glyburide]: the “fiber score / MBP score” value was found to be 0.835. `O=C1CCC(N2C(=O)c3ccccc3C2=O)C(=O)N1` (stereo not drawn) [Thalidomide]: the “fiber score / MBP score” value is 1.14. Same read-out and setting: next, `COc1ccccc1OCC(O)CN1CCN(CC(=O)Nc2c(C)cccc2C)CC1` (stereo not drawn) [Ranolazine]: 0.697. Still for that read-out and setting: next, `CC(=O)O[C@@]12CO[C@@H]1C[C@H](O)[C@@]1(C)C(=O)[C@H](O)C3=C(C)[C@@H](OC(=O)[C@H](O)[C@@H](NC(=O)OC(C)(C)C)c4ccccc4)C[C@@](O)([C@@H](OC(=O)c4ccccc4)[C@H]21)C3(C)C` [Docetaxel]: 1.62; `CCCCC(=O)N(Cc1ccc(-c2ccccc2-c2nnn[nH]2)cc1)[C@H](C(=O)O)C(C)C` [Valsartan]: 0.655.

Regarding `CN(C)CCc1c[nH]c2ccc(C[C@H]3COC(=O)N3)cc12` [Zolmitriptan], the “fiber score / MBP score” value turned out to be 0.785. `CC(=O)CCCCn1c(=O)c2c(ncn2C)n(C)c1=O` [Pentoxifylline]: the “fiber score / MBP score” value stood at 0.839 ± 0.17.

As to `NS(=O)(=O)c1cc2c(cc1C(F)(F)F)NC(Cc1ccccc1)NS2(=O)=O` (stereo not drawn) [Bendroflumethiazide], the “fiber score / MBP score” value worked out at 0.559. Still for that read-out and setting: the figure for `CN(CCOc1ccc(NS(C)(=O)=O)cc1)CCc1ccc(NS(C)(=O)=O)cc1` [Dofetilide] is 0.728. The same measure, in the same setting: next, `COc1cc(-c2ccc(=O)[nH]n2)ccc1OC(F)F` [Zardaverine]: 0.397.

On to `O=C(O)c1cc(-c2ccc(F)cc2F)ccc1O` [Diflunisal], for which the “fiber score / MBP score” value turned out to be 1.08. Still for that read-out and setting: the figure for `S=c1[nH]cnc2nc[nH]c12` [Mercaptopurine] is 0.41; for `C[C@H]1C[C@H]2[C@@H]3CCC4=CC(=O)C=C[C@]4(C)[C@@]3(Cl)[C@@H](O)C[C@]2(C)[C@@]1(O)C(=O)CO` [Beclomethasone] it is 0.822 ± 0.021. Still for that read-out and setting: next, `CC1(C)S[C@@H]2[C@H](NC(=O)[C@H](N)c3ccccc3)C(=O)N2[C@H]1C(=O)O` [Ampicillin]: 0.192; `Nc1nc(=O)[nH]cc1F` [Flucytosine]: 0.855. On the same count and under the same terms, next, `CC(=O)O[C@H]1C[C@@H]2CC[C@@H]3[C@H](CC[C@@]4(C)[C@H]3C[C@H]([N+]3(C)CCCCC3)[C@@H]4OC(C)=O)[C@@]2(C)C[C@@H]1N1CCCCC1` [Vecuronium Bromide]: 0.791; `OCCOCCN1CCN(C(c2ccccc2)c2ccc(Cl)cc2)CC1` (stereo not drawn) [Hydroxyzine pamoate salt]: 0.28; `COc1cc(C)c(/C=C/C(C)=C/C=C/C(C)=C/C(=O)O)c(C)c1C` [Acitretin]: 1.45. With `NS(=O)(=O)Cc1noc2ccccc12` [Zonisamide], the “fiber score / MBP score” value came out at 0.799. The same measure, in the same setting: the figure for `COC(=O)C1=C(C)NC(C)=C(C(=O)OC2CCCN(Cc3ccccc3)C2)C1c1cccc([N+](=O)[O-])c1` (stereo not drawn) [Benidipine] is 0.892.

With `CC(C)Oc1ccc2c(=O)c(-c3ccccc3)coc2c1` [Ipriflavone], the “fiber score / MBP score” value came to 0.957. Same read-out and setting: the figure for `Cc1nc(=O)c2cc(CN(C)c3ccc(C(=O)N[C@@H](CCC(=O)O)C(=O)O)s3)ccc2[nH]1` [Raltitrexed] is 1.67; for `Cc1cn([C@H]2C[C@H](N=[N+]=[N-])[C@@H](CO)O2)c(=O)[nH]c1=O` [Zidovudine] it is 0.666.

For another experiment the test system is unchanged. Description: myelination (MBP fiber length per Olig2+ nucleus), % of 1 µM DAPT response (DMSO = 0) (% of DAPT); higher = more myelination, active = 50 or more. The settings on record: 1 µM; treatment time: 8 days (DIV5-DIV13). The procedure, abridged:
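Rat cortical co-cultures from E18 tissue were dissociated with papain and plated at 20,000 cells/well on 96-well plates coated with poly-d-lysine/laminin. From DIV5 to DIV13, library compounds were added at 1 or 5 µM in myelination medium. After fixation in 4 % paraformaldehyde, cultures were immunostained for MBP and Olig2 and counterstained with DAPI, and four 10X fields were analysed in each of duplicate wells. The myelination value is the length of continuous straight MBP fibers per Olig2+ nucleus, normalised so that 0.1 % DMSO is 0 and a 1 µM positive control is 100.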
On to `CN1CCCCC1CCN1c2ccccc2Sc2ccc([S+](C)[O-])cc21` (stereo not drawn) [Mesoridazine], for which the myelination is -39.6 (inactive). On the same count and under the same terms, next, `NC12CC3CC(CC(C3)C1)C2` [Amantadine]: -4.46 (inactive); `CN1CCN(c2c(F)cc3c(=O)c(C(=O)O)cn4c3c2SCC4)CC1` [Rufloxacin]: 62.1.

Turning to `COc1cc(N)c(Cl)cc1C(=O)NC1CCN(CCCOc2ccc(F)cc2)CC1OC` (stereo not drawn) [Cisapride], the myelination is -1.62 (inactive). With `COc1ccc(C2CNC(=O)C2)cc1OC1CCCC1` (stereo not drawn) [Rolipram], the myelination was -51.4 (inactive). In the case of `CCCCN1CCCCC1C(=O)Nc1c(C)cccc1C` (stereo not drawn) [Bupivacaine], the myelination was -11.2 (inactive).

For `O=C(CCCN1CC=C(n2c(=O)[nH]c3ccccc32)CC1)c1ccc(F)cc1` [Droperidol], the myelination is -4.1 (inactive). The same measure, in the same setting: the figure for `CCCC(CCC)C(=O)O` [Valproic Acid] is -6.19 (inactive); for `COc1cc(C[C@@H](CO)[C@H](CO)Cc2ccc(O)c(OC)c2)ccc1O` [Secoisolariciresinol] it is -4.03 (inactive). The same measure, in the same setting: the figure for `C[C@H]1O[C@@H](O[C@H]2[C@@H](O)C[C@H](O[C@H]3[C@@H](O)C[C@H](O[C@H]4CC[C@@]5(C)[C@H](CC[C@@H]6[C@@H]5C[C@@H](O)[C@]5(C)[C@@H](C7=CC(=O)OC7)CC[C@]65O)C4)O[C@@H]3C)O[C@@H]2C)C[C@H](O)[C@@H]1O` [Digoxin] is 34 (inactive); for `O=C1CC[C@@H](C(=O)N2CSC[C@H]2C(=O)O)N1` [Pidotimod] it is -7.34 (inactive); for `CN(CCO)CC(O)Cn1cnc2c1c(=O)n(C)c(=O)n2C` (stereo not drawn) [Jupal] it is -7.05 (inactive). Consider `CN/C(=N\CCSCc1nc[nH]c1C)NC#N` [Cimetidine], for which the myelination was -12.1 (inactive). Same read-out and setting: next, `COc1cc(C(=O)NC2CCCNC2)cc(OC)c1OC` (stereo not drawn) [Troxipide]: -15.3 (inactive).

For `CCc1cc(C(N)=S)ccn1` [Ethionamide], the myelination was -1.99 (inactive).

Take `COc1ccccc1N1CCN(CCCNc2cc(=O)n(C)c(=O)n2C)CC1` [Urapidil]: the myelination is -28.5 (inactive). Turning to `COc1ccc(Cl)cc1C(=O)NCCc1ccc(S(=O)(=O)NC(=O)NC2CCCCC2)cc1` [Glyburide], the myelination is 1.49 (inactive). On the same count and under the same terms, the figure for `O=C1CCC(N2C(=O)c3ccccc3C2=O)C(=O)N1` (stereo not drawn) [Thalidomide] is 1.07 (inactive); for `COc1ccccc1OCC(O)CN1CCN(CC(=O)Nc2c(C)cccc2C)CC1` (stereo not drawn) [Ranolazine] it is -13.7 (inactive).

Regarding `CC(=O)O[C@@]12CO[C@@H]1C[C@H](O)[C@@]1(C)C(=O)[C@H](O)C3=C(C)[C@@H](OC(=O)[C@H](O)[C@@H](NC(=O)OC(C)(C)C)c4ccccc4)C[C@@](O)([C@@H](OC(=O)c4ccccc4)[C@H]21)C3(C)C` [Docetaxel], the myelination was 263 (active). On the same count and under the same terms, next, `CCCCC(=O)N(Cc1ccc(-c2ccccc2-c2nnn[nH]2)cc1)[C@H](C(=O)O)C(C)C` [Valsartan]: -7.17 (inactive). Same read-out and setting: next, `CN(C)CCc1c[nH]c2ccc(C[C@H]3COC(=O)N3)cc12` [Zolmitriptan]: -9.2 (inactive).

As to `CC(=O)CCCCn1c(=O)c2c(ncn2C)n(C)c1=O` [Pentoxifylline], the myelination is -4.66 (inactive). Still for that read-out and setting: next, `NS(=O)(=O)c1cc2c(cc1C(F)(F)F)NC(Cc1ccccc1)NS2(=O)=O` (stereo not drawn) [Bendroflumethiazide]: -24.6 (inactive); `CN(CCOc1ccc(NS(C)(=O)=O)cc1)CCc1ccc(NS(C)(=O)=O)cc1` [Dofetilide]: 10.4 (inactive); `COc1cc(-c2ccc(=O)[nH]n2)ccc1OC(F)F` [Zardaverine]: -34.6 (inactive).

Regarding `O=C(O)c1cc(-c2ccc(F)cc2F)ccc1O` [Diflunisal], the myelination is -4.48 (inactive). Still for that read-out and setting: next, `S=c1[nH]cnc2nc[nH]c12` [Mercaptopurine]: -32.7 (inactive). On the same count and under the same terms, next, `C[C@H]1C[C@H]2[C@@H]3CCC4=CC(=O)C=C[C@]4(C)[C@@]3(Cl)[C@@H](O)C[C@]2(C)[C@@]1(O)C(=O)CO` [Beclomethasone]: -2.48 (inactive); `CC1(C)S[C@@H]2[C@H](NC(=O)[C@H](N)c3ccccc3)C(=O)N2[C@H]1C(=O)O` [Ampicillin]: -16.3 (inactive); `Nc1nc(=O)[nH]cc1F` [Flucytosine]: -9.17 (inactive). On the same count and under the same terms, the figure for `CC(=O)O[C@H]1C[C@@H]2CC[C@@H]3[C@H](CC[C@@]4(C)[C@H]3C[C@H]([N+]3(C)CCCCC3)[C@@H]4OC(C)=O)[C@@]2(C)C[C@@H]1N1CCCCC1` [Vecuronium Bromide] is -15.8 (inactive).

As for `OCCOCCN1CCN(C(c2ccccc2)c2ccc(Cl)cc2)CC1` (stereo not drawn) [Hydroxyzine pamoate salt], the myelination was -6.65 (inactive). Same read-out and setting: next, `COc1cc(C)c(/C=C/C(C)=C/C=C/C(C)=C/C(=O)O)c(C)c1C` [Acitretin]: 0.3 (inactive). The same measure, in the same setting: the figure for `NS(=O)(=O)Cc1noc2ccccc12` [Zonisamide] is -33.9 (inactive); for `COC(=O)C1=C(C)NC(C)=C(C(=O)OC2CCCN(Cc3ccccc3)C2)C1c1cccc([N+](=O)[O-])c1` (stereo not drawn) [Benidipine] it is -35.3 (inactive); for `CC(C)Oc1ccc2c(=O)c(-c3ccccc3)coc2c1` [Ipriflavone] it is -8.04 (inactive).

For the compound `Cc1nc(=O)c2cc(CN(C)c3ccc(C(=O)N[C@@H](CCC(=O)O)C(=O)O)s3)ccc2[nH]1` [Raltitrexed], the myelination was 177. For the compound `Cc1cn([C@H]2C[C@H](N=[N+]=[N-])[C@@H](CO)O2)c(=O)[nH]c1=O` [Zidovudine], the myelination was 11.9 (inactive).
